Test results taken from PubChem BioAssay AID1224853 (National Center for Advancing Translational Sciences (NCATS), 2016).
Records with an inconclusive call do not appear. The source made the active and inactive calls. Calls come from the whole dose curve; as a rule, active = well fitted inhibition curve with a large enough effect; inconclusive = small, poorly fitted or top-dose-only effect; inactive = no such curve, though single readings can be large or run the other way.

assay: Confirmation assay for measurement of the activity of small molecule inhibitors on Zika virus induced Caspase-3 activity in human astrocytoma cells; conditions: SNB-19 ZIKV-induced caspase-3/7, luminescence, 6 h; series mostly up to 46.1 µM
From the text: National Center for Advancing Translational Sciences [NCATS] Johns Hopkins University School of Medicine Florida State University Assay Overview: Increase in the Caspase-3 activity indicates an activation of apoptosis cell death pathway caused by Zika virus infection in certain types of neuronal cells including human neural progenitor cells (hNPCs), astrocytes, and astrocytoma cell line (SNB-19). This cell-based caspase-3 activity assay measures the increased caspase-3 activity in the astrocytoma cell line (SNB-19) after a 6-hour Zika virus infection with a luminescence readout. A decrease in the luminescence signal in this assay by small molecule treatment indicates an inhibitory effect of that small molecule on the Zika virus induced caspase-3 activity that may correlate with its effect on reduction of Zika virus caused cell death.
Assay Protocol Summary: The medium for SNB-19 cells is composed of RPMI 1640 (ATCC, Cat.# 30-2001), 10% fetal bovine serum (FBS) (GE healthcare Life Sciences, Cat.# SH30071.03), and 1% Pen/Strep (Gibco, Cat.# 15140-122). A Caspase-Glo 3/7 assay kit (catalog number G8092; Promega, Madison, WI) was used to detect caspase-3 activity induced by Zika virus infection in human cells. The reagent mixture was reconstituted as described in the protocol from the manufacturer. Polystyrene tissue culture treated and PDL coated white plates were obtained from Greiner Bio-One (Monroe, NC). Cells were seeded in 384- or 1536-well assay plates and cultured at 37 C with 5% CO2 for 16 to 20 hours. The typical cell seeding density in the 1536-well plate assay is 250 cells/well in 3ul medium for SNB-19 cells in tissue culture treated plates. Compounds were added to cells and incubated for one hour before addition of ZIKV solution to cells (2 FFU/cell). After incubation at 37 C with 5% CO2 for 6 hours, the reagent mixture of Caspase-Glo 3/7 assay kit was added to each well, followed by incubation at room temperature for 30 minutes. The luminescence intensity of the assay plates was measured using a ViewLux plate reader (PerkinElmer). Data were normalized by using the cell-containing wells without ZIKV as a negative control (0% induction of caspase 3/7 activity) and wells containing ZIKV infected cells (Caspase-3 activity induced) as a positive control (100% induction of caspase 3 activity). The percentage inhibitions of the increased Caspase-3 activity by small molecule inhibitors were then calculated.

**Q.** Which Potency does the source give for `Cc1cccc(C#Cc2ccccc2)n1` here?
**A.** 4.89 µM (active)

**Q.** With `Cc1c(NC(=O)c2ccc(C(C)(C)C)cc2)cccc1-c1cn(C)c(=O)c(Nc2ccc(C(=O)N3CCOCC3)cc2)n1` as the compound, how does the Potency read?
**A.** inactive

**Q.** With `CS(=O)(=O)c1ccc(-c2cn3ccccc3n2)cc1` as the compound, how does the Potency read?
**A.** 4.35 µM (active)

**Q.** Which Potency does the source give for `O=C(O)[C@@H](c1ccc(OCc2ccc3ccccc3n2)cc1)C1CCCC1` here?
**A.** 13.8 µM (active)

**Q.** Which Potency does the source give for `CC(=O)Oc1ccccc1C(=O)Nc1ncc([N+](=O)[O-])s1` here?
**A.** 2.24 µM (active)

**Q.** Which Potency does the source give for `O=C(/C=C/c1ccccc1)NCCO` here?
**A.** inactive

**Q.** Which Potency does the source give for `C[C@@H](N)c1ccc(C(=O)Nc2ccnc3[nH]ccc23)cc1` here?
**A.** inactive

**Q.** Which Potency does the source give for `O=S(=O)(O)c1ccc2nc(-c3ccccc3)[nH]c2c1` here?
**A.** 1.73 µM (active)

**Q.** With `COc1ccc(-c2cc(=O)c3c(O)cc(O)cc3o2)cc1O` as the compound, how does the Potency read?
**A.** 13.8 µM (active)

**Q.** With `C=CCCCCCCCCC(=O)O` as the compound, how does the Potency read?
**A.** inactive

**Q.** With `CCOC1OC(=O)C[C@H]1NC(=O)[C@@H]1CCCN1C(=O)[C@@H](NC(=O)c1ccc(N)c(Cl)c1)C(C)(C)C` (stereo not given in full) as the compound, how does the Potency read?
**A.** inactive

**Q.** Which Potency does the source give for `NC(N)=NN=C(/C=C/c1ccc([N+](=O)[O-])o1)/C=C/c1ccc([N+](=O)[O-])o1` here?
**A.** inactive

**Q.** For `O=C1C[C@@H](c2ccc(O)cc2)Oc2cc(O)cc(O)c21`, which Potency is on record?
**A.** 15.5 µM (active)

**Q.** Which Potency does the source give for `CC(C(=O)O)c1ccc2c(c1)[nH]c1ccc(Cl)cc12` (stereo not given) here?
**A.** inactive

**Q.** With `c1ccc2[nH]c(-c3cscn3)nc2c1` as the compound, how does the Potency read?
**A.** 12.3 µM (active)

**Q.** For `COc1cc2nc(-c3ccc(N4CCN(C)CC4)cc3)nc(NCCN3CCOCC3)c2cc1OC`, which Potency is on record?
**A.** inactive

**Q.** For `C=C1C(=O)[C@@]23C(CC[C@@H]1[C@H]2O)[C@@]12CO[C@]3(O)[C@@H](O)[C@@H]1C(C)(C)CC[C@@H]2O` (stereo not given in full), which Potency is on record?
**A.** inactive

**Q.** Which Potency does the source give for `O=C(Nc1cc2cc[nH]c2cn1)c1ccccc1` here?
**A.** 4.35 µM (active)

**Q.** With `O=C(O)c1cc([N+](=O)[O-])ccc1NCCCc1ccccc1` as the compound, how does the Potency read?
**A.** 19.5 µM (active)

**Q.** Which Potency does the source give for `O=C1c2ccccc2C(=O)c2c(NCCc3ccc(O)cc3)ccc(NCCc3ccc(O)cc3)c21` here?
**A.** inactive

**Q.** With `CC(C(=O)O)c1ccc(C(=O)c2cccs2)cc1` (stereo not given) as the compound, how does the Potency read?
**A.** 17.3 µM (active)

**Q.** For `COc1ccc(NC(=O)/C=C/c2ccc(Cl)cc2)cc1`, which Potency is on record?
**A.** 3.46 µM (active)

**Q.** Which Potency does the source give for `O=C(O)c1cccc(-c2noc(-c3ccccc3F)n2)c1` here?
**A.** 3.46 µM (active)

**Q.** Which Potency does the source give for `Cc1[nH]c(C=C2C(=O)Nc3ccccc32)c(C)c1CCC(=O)O` here?
**A.** inactive

**Q.** Which Potency does the source give for `CC(C)Oc1ccc2c(=O)c(-c3ccccc3)coc2c1` here?
**A.** 12.3 µM (active)

**Q.** For `O=C(Nc1ccc(C(=O)O)c(O)c1)c1ccccc1`, which Potency is on record?
**A.** 6.15 µM (active)

**Q.** With `O=C(O)c1ccccc1NCCc1ccccc1` as the compound, how does the Potency read?
**A.** inactive

**Q.** With `Cc1c(N)c(=O)n(-c2ccccc2)n1C` as the compound, how does the Potency read?
**A.** inactive

**Q.** Which Potency does the source give for `Cc1nc(-c2ccc(OCC(C)C)c(C#N)c2)sc1C(=O)O` here?
**A.** 2.45 µM (active)

**Q.** Which Potency does the source give for `Cc1nc(N)sc1-c1ccnc(Nc2ccc(N3CCOCC3)cc2)n1` here?
**A.** inactive

**Q.** Which Potency does the source give for `N[C@H](CSC(c1ccccc1)(c1ccccc1)c1ccccc1)C(=O)O` here?
**A.** inactive

**Q.** With `O=C1NC(=O)C(=Cc2ccc(-c3ccc(F)cc3)o2)S1` as the compound, how does the Potency read?
**A.** 13.8 µM (active)

**Q.** For `CC[C@]1(O)C[C@H]2CN(CCc3c([nH]c4ccccc34)[C@@](C(=O)OC)(c3cc4c(cc3OC)N(C=O)[C@H]3[C@@](O)(C(=O)OC)[C@H](OC(C)=O)[C@]5(CC)C=CCN6CC[C@]43[C@@H]65)C2)C1`, which Potency is on record?
**A.** inactive

**Q.** Which Potency does the source give for `Clc1ccccc1-c1nc(-c2ccncc2)no1` here?
**A.** 7.74 µM (active)

**Q.** With `CCCCCNC(=O)N1CCC(CN(Cc2ccc(Cl)cc2)Cc2ccc([N+](=O)[O-])s2)C1` (stereo not given) as the compound, how does the Potency read?
**A.** inactive

**Q.** With `CN1CC(=O)N2C(Cc3c([nH]c4ccccc34)[C@H]2c2ccc3c(c2)OCO3)C1=O` (stereo not given in full) as the compound, how does the Potency read?
**A.** inactive

**Q.** For `Oc1cc(O)cc(/C=C/c2ccc(O)c(O)c2)c1`, which Potency is on record?
**A.** 6.15 µM (active)

**Q.** For `CCCCCCCCCCCC(=O)[O][Sn]([CH2]CCC)([CH2]CCC)[O]C(=O)CCCCCCCCCCC`, which Potency is on record?
**A.** inactive

**Q.** For `OCc1ccc(-c2ccc(-c3ccc(CO)s3)o2)s1`, which Potency is on record?
**A.** 0.218 µM (active)

**Q.** With `O=C(/C=C/c1ccc(O)cc1)c1ccc(O)cc1O` as the compound, how does the Potency read?
**A.** 2.45 µM (active)
